PubChem BioAssay (NCI)
Values joined by “and” are separate entries in the source; they are usually repeats but may differ in a detail not shown here. Identical values can stand only once. Compounds without any hit were thinned out: in the full panel of roughly 83,000, 20% have a hit.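 Percent growth is the endpoint: 0 to 100 indicates growth inhibition (40 means 60% inhibition), 0 means no net growth, and negative values indicate cell death.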 A structure can be active in one record and inactive in another. Active and inactive are the calls of the source. How the source made its calls: active means growth percent below 10; inactive means the rest.

Experiments:
Experiment in all cases: NCI-60 one-dose screen, 48 h (100 = growth as untreated, 0 = no growth, -100 = all killed)
Conditions in all cases: 10 µM unless noted
SK-MEL-2 melanoma = tested on: SK-MEL-2 melanoma
SN12C renal = tested on: SN12C renal
UO-31 renal = tested on: UO-31 renal
TK-10 renal = tested on: TK-10 renal
ACHN renal = tested on: ACHN renal
CAKI-1 renal = tested on: CAKI-1 renal
A498 renal = tested on: A498 renal
HL-60(TB) leukemia = tested on: HL-60(TB) leukemia
CCRF-CEM leukemia = tested on: CCRF-CEM leukemia
MOLT-4 leukemia = tested on: MOLT-4 leukemia
SR leukemia = tested on: SR leukemia
OVCAR-8 ovarian = tested on: OVCAR-8 ovarian
OVCAR-5 ovarian = tested on: OVCAR-5 ovarian
OVCAR-4 ovarian = tested on: OVCAR-4 ovarian
SK-OV-3 ovarian = tested on: SK-OV-3 ovarian
IGROV1 ovarian = tested on: IGROV1 ovarian
OVCAR-3 ovarian = tested on: OVCAR-3 ovarian
HS 578T breast = tested on: HS 578T breast
EKVX NSCLC = tested on: EKVX NSCLC
RPMI-8226 leukemia = tested on: RPMI-8226 leukemia

Measured: growth

CCCCCCCCCCCCCCCCCCn1cc[n+](C)c1
active: SK-MEL-2 melanoma -61.3% and -51.7% | SN12C renal -52.5% and -68.4% | UO-31 renal -61.4% and -66.1% | TK-10 renal -70.2% and -72.4% | ACHN renal -12.4% and -43.5% | CAKI-1 renal -67.3% and -78.6% | A498 renal -50.9% and -44.9% | HL-60(TB) leukemia 3.76% and 2.22% | OVCAR-8 ovarian -20.2% and -37.4% | OVCAR-5 ovarian -61.5% and -59.7% | OVCAR-4 ovarian -19.3% and -13.3% | SK-OV-3 ovarian 4.83% and -9.16% | IGROV1 ovarian -43.9% and -43.1% | OVCAR-3 ovarian -48.7% and -56.3% | HS 578T breast -26.1% and -37%
16.8% (inactive) and 9.25% (active): MOLT-4 leukemia
4.33% (active) and 19% (inactive): SR leukemia
inactive: CCRF-CEM leukemia 34% and 67.8%

CC(=O)C(N)Cc1ccccc1 (stereo not drawn)
inactive: SK-MEL-2 melanoma 107% | EKVX NSCLC 100% | SN12C renal 95.7% | UO-31 renal 96.3% | ACHN renal 99.7% | CAKI-1 renal 96.2% | CCRF-CEM leukemia 84.4% | MOLT-4 leukemia 101% | SR leukemia 93.7% | RPMI-8226 leukemia 79.6% | OVCAR-8 ovarian 91.8% | OVCAR-5 ovarian 105% | OVCAR-4 ovarian 99.1% | IGROV1 ovarian 107% | OVCAR-3 ovarian 114%

NC(=O)Oc1cc(OC(N)=O)cc(N(CCCl)CCCl)c1
active: CAKI-1 renal -24.7% | SR leukemia -17.1%
inactive: SK-MEL-2 melanoma 93.2% | SN12C renal 37.5% | UO-31 renal 34.5% | TK-10 renal 103% | ACHN renal 15.7% | A498 renal 77.6% | HL-60(TB) leukemia 15.1% | CCRF-CEM leukemia 13.4% | MOLT-4 leukemia 13.1% | RPMI-8226 leukemia 59.7% | OVCAR-8 ovarian 28.5% | OVCAR-4 ovarian 74.7% | OVCAR-3 ovarian 82.8% | HS 578T breast 107%

CCCCCCCCCCCCCCCC[N+](C)(C)C
-58% (active) and 25.3% (inactive): A498 renal
-51.6% (active) and 29.3% (inactive): EKVX NSCLC
-34.5% (active) and 17.2% (inactive): OVCAR-4 ovarian
active: SK-MEL-2 melanoma -67.6% and -2.51% | SN12C renal -87.8% | HL-60(TB) leukemia -66.6% and -38.9% | MOLT-4 leukemia -52.4% | SR leukemia -54.9% and -48.6% | RPMI-8226 leukemia -14.9% and -9.1% | OVCAR-8 ovarian 0.0915% | OVCAR-5 ovarian -4.82% | IGROV1 ovarian -64% and -56.6% | OVCAR-3 ovarian -85.4% and -1.42% | HS 578T breast -24.3% and 2.19%
-58.7% (active) and 18.4% (inactive): CAKI-1 renal
-55.5% (active) and 11% (inactive): SK-OV-3 ovarian
-82.3% (active) and 62.9% (inactive): UO-31 renal
inactive: ACHN renal 19.4%

CC1(C)N(Nc2ccccc2)C(=O)C2CCCN21 (stereo not drawn)
active: CAKI-1 renal 6.09% | OVCAR-3 ovarian 0.57%
inactive: SK-MEL-2 melanoma 84% | EKVX NSCLC 74.4% | SN12C renal 91.5% | UO-31 renal 32.2% | ACHN renal 21% | A498 renal 96.5% | CCRF-CEM leukemia 18.5% | MOLT-4 leukemia 15.1% | SR leukemia 14.2% | RPMI-8226 leukemia 13.7% | OVCAR-8 ovarian 87% | OVCAR-5 ovarian 75.1% | OVCAR-4 ovarian 70.8% | SK-OV-3 ovarian 85.1% | IGROV1 ovarian 72.7% | HS 578T breast 85.9%

CCC1(CCSC#N)C(=O)NC(=O)NC1=O
inactive: SK-MEL-2 melanoma 109% | EKVX NSCLC 93.2% | SN12C renal 104% | UO-31 renal 87% | ACHN renal 106% | CAKI-1 renal 98.7% | A498 renal 90.9% | CCRF-CEM leukemia 103% | MOLT-4 leukemia 85.1% | SR leukemia 88.8% | RPMI-8226 leukemia 106% | OVCAR-8 ovarian 102% | OVCAR-5 ovarian 109% | OVCAR-4 ovarian 91.4% | SK-OV-3 ovarian 98.4% | IGROV1 ovarian 104% | OVCAR-3 ovarian 105% | HS 578T breast 106%

CC[C@H](C)[C@H](NC(=O)[C@H]1CCCCN1C)C(=O)N(C)[C@H](C[C@@H](OC(C)=O)c1nc(C(=O)N[C@@H](Cc2ccccc2)C[C@H](C)C(=O)O)cs1)C(C)C
active: SK-MEL-2 melanoma 2.53% | A498 renal -2.03% | HL-60(TB) leukemia -29.8% | CCRF-CEM leukemia 7.95% | SR leukemia 2.65% | OVCAR-3 ovarian -4.44%
inactive: EKVX NSCLC 38.4% | SN12C renal 47.5% | UO-31 renal 38.2% | CAKI-1 renal 35.9% | MOLT-4 leukemia 12.8% | RPMI-8226 leukemia 34.1% | OVCAR-5 ovarian 57.7% | OVCAR-4 ovarian 52.6% | SK-OV-3 ovarian 12.3% | IGROV1 ovarian 30.2% | HS 578T breast 25.3%

O=NN(c1ccccc1)c1ccccc1
inactive: SK-MEL-2 melanoma 105% | SN12C renal 98.1% | UO-31 renal 96% | TK-10 renal 103% | ACHN renal 118% | CAKI-1 renal 102% | A498 renal 101% | CCRF-CEM leukemia 98.9% | MOLT-4 leukemia 114% | SR leukemia 99.5% | RPMI-8226 leukemia 107% | OVCAR-8 ovarian 102% | OVCAR-5 ovarian 107% | OVCAR-4 ovarian 110% | SK-OV-3 ovarian 105% | OVCAR-3 ovarian 102% | HS 578T breast 107%

COc1cc(-c2ccc(N)c(OC)c2)ccc1N
inactive: SK-MEL-2 melanoma 118% | EKVX NSCLC 96% | SN12C renal 104% | UO-31 renal 93.6% | CAKI-1 renal 92.5% | A498 renal 118% | CCRF-CEM leukemia 113% | MOLT-4 leukemia 173% | SR leukemia 143% | RPMI-8226 leukemia 96.5% | OVCAR-8 ovarian 114% | OVCAR-5 ovarian 94.4% | OVCAR-4 ovarian 104% | SK-OV-3 ovarian 105% | OVCAR-3 ovarian 104% | HS 578T breast 105%

c1ccc2c(c1)sc1ccccc12
inactive: SK-MEL-2 melanoma 113% | EKVX NSCLC 93.6% | SN12C renal 98.4% | UO-31 renal 79.2% | ACHN renal 89.6% | CAKI-1 renal 84.4% | A498 renal 113% | MOLT-4 leukemia 104% | SR leukemia 105% | RPMI-8226 leukemia 103% | OVCAR-8 ovarian 101% | OVCAR-5 ovarian 95.7% | OVCAR-4 ovarian 105% | SK-OV-3 ovarian 104% | IGROV1 ovarian 98.2% | OVCAR-3 ovarian 116% | HS 578T breast 104%

O=S(OO)c1cc(Cl)c(O)c(Cl)c1 (stereo not drawn)
inactive: SK-MEL-2 melanoma 110% | SN12C renal 101% | UO-31 renal 84.2% | TK-10 renal 100% | ACHN renal 100% | CAKI-1 renal 91.3% | A498 renal 82.5% | HL-60(TB) leukemia 103% | CCRF-CEM leukemia 91% | MOLT-4 leukemia 103% | SR leukemia 95.1% | RPMI-8226 leukemia 99.9% | OVCAR-8 ovarian 101% | OVCAR-5 ovarian 107% | OVCAR-4 ovarian 89.9% | SK-OV-3 ovarian 103% | IGROV1 ovarian 104% | OVCAR-3 ovarian 114% | HS 578T breast 104%

CC/C(=C(\c1ccc(OCCN2CCOCC2)cc1)c1ccc(OC(=O)Cc2ccccc2)cc1)c1ccc(Cl)cc1
inactive: SK-MEL-2 melanoma 101% | EKVX NSCLC 109% | SN12C renal 98.6% | UO-31 renal 87.9% | CAKI-1 renal 91.9% | A498 renal 104% | HL-60(TB) leukemia 95.5% | CCRF-CEM leukemia 98.1% | MOLT-4 leukemia 96.7% | SR leukemia 95.6% | OVCAR-5 ovarian 104% | OVCAR-4 ovarian 120% | SK-OV-3 ovarian 111% | IGROV1 ovarian 106% | OVCAR-3 ovarian 102% | HS 578T breast 96.6%

COC(=O)C1=CCCN(C)C1
inactive: SK-MEL-2 melanoma 106% and 30.5% | EKVX NSCLC 97.8% and 98.7% | SN12C renal 107% and 105% | UO-31 renal 80.4% and 94% | CAKI-1 renal 93.7% and 102% | A498 renal 97.8% and 112% | HL-60(TB) leukemia 108% and 122% | CCRF-CEM leukemia 102% | MOLT-4 leukemia 105% and 97.6% | SR leukemia 99.7% and 110% | OVCAR-8 ovarian 105% | OVCAR-5 ovarian 94.9% | OVCAR-4 ovarian 107% and 101% | SK-OV-3 ovarian 111% and 110% | IGROV1 ovarian 102% and 145% | OVCAR-3 ovarian 120% and 118% | HS 578T breast 104% and 117%

O=[N+]([O-])c1ccc(P(=O)(O)O)cc1
inactive: SK-MEL-2 melanoma 103% | SN12C renal 101% | UO-31 renal 81.5% | TK-10 renal 101% | ACHN renal 98.8% | CAKI-1 renal 95.7% | A498 renal 125% | CCRF-CEM leukemia 97.1% | MOLT-4 leukemia 102% | SR leukemia 94.8% | RPMI-8226 leukemia 108% | OVCAR-8 ovarian 103% | OVCAR-5 ovarian 101% | OVCAR-4 ovarian 96.2% | SK-OV-3 ovarian 99.8% | IGROV1 ovarian 102% | OVCAR-3 ovarian 113% | HS 578T breast 108%

C[N+]12CCC34C5=CC(=O)C(=O)C=C5[N+]5(C)C(=O)CC6OCC=C(C1)C(CC32)C6C45 (stereo not drawn)
inactive: SK-MEL-2 melanoma 120% | SN12C renal 105% | UO-31 renal 96.7% | TK-10 renal 116% | ACHN renal 101% | CAKI-1 renal 116% | A498 renal 126% | CCRF-CEM leukemia 102% | MOLT-4 leukemia 102% | SR leukemia 92% | RPMI-8226 leukemia 102% | OVCAR-8 ovarian 99.5% | OVCAR-5 ovarian 106% | OVCAR-4 ovarian 101% | SK-OV-3 ovarian 99.9% | IGROV1 ovarian 96.9% | OVCAR-3 ovarian 103%

Nc1ccc(P(=O)(O)O)cc1
inactive: SK-MEL-2 melanoma 120% and 99.4% | EKVX NSCLC 95.7% | SN12C renal 103% and 101% | UO-31 renal 90.8% and 91.8% | CAKI-1 renal 102% and 99.5% | A498 renal 105% and 108% | HL-60(TB) leukemia 136% and 106% | MOLT-4 leukemia 110% and 112% | SR leukemia 108% and 115% | RPMI-8226 leukemia 97.8% and 104% | OVCAR-8 ovarian 101% and 98.4% | OVCAR-5 ovarian 97.6% and 99.8% | OVCAR-4 ovarian 90.7% | SK-OV-3 ovarian 104% and 108% | IGROV1 ovarian 97.9% and 111% | OVCAR-3 ovarian 107% and 110%
